Source: PubChem BioAssay (NCI)
This is part of a sample that, as a whole, favours compounds with a hit. Of some 83,000 tested, about 20% had one in any assay.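 Values shown are percent growth following 48 h exposure of cells in 96-well plates to a single concentration of compound; below 10 was considered active.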 Values without a mark were called inactive. Activity calls are given as the source filed them.

Test system: EKVX NSCLC
Test: NCI-60 one-dose screen, 48 h (100 = growth as untreated, 0 = no growth, -100 = all killed)
Settings: 10 µM unless noted

Compound	growth
O=c1nc2sc3nc4ccccc4cc3cc-2s1	48%
O=c1c(-c2nc3ccccc3[nH]2)cc2ccccc2n1Cc1cn(Cc2ccc(N3CCOCC3)cc2)nn1	89.7%
COC(=O)/C(CCC=C(C)C)=C1\[C@@H](OC(C)=O)C[C@@]2(C)[C@H]1CC(=O)[C@H]1[C@@]3(C)CC[C@H](NCc4ccccc4)[C@@H](C)[C@@H]3CC[C@@]12C	87.9%
S=C1CCCC(=S)N1	106%
CCCCC1COc2cccc3c2N1C=C/C3=C\C(=O)N(C)c1ccccc1 (centres undefined)	45.8%
O=C(Nc1ccc(N2CCNCC2)cc1)c1[nH]ncc1Nc1cc(Oc2ccccc2)ncn1	32.5%
COc1cc(C2CC(c3ccc(Nc4nc(NCCO)nc(N5CCOCC5)n4)cc3)=NN2c2cc(Cl)cc(Cl)c2)cc(OC)c1OC (centres undefined)	55.5%
Cc1ccc2sc3c(NCCCNCCO)nc4ccccc4c3c(=O)c2c1	57.3%
Nc1nc(N)c2c(n1)NC1(C=C(O)c3ccccc31)C1=C(N2)c2ccccc2C1=O (centres undefined)	113%
O=C(c1nc2ccccc2[nH]1)C1[C@@H](c2cccc(O)c2)C2CC3CCCCC3N2[C@@]12C(=O)Nc1cc(Cl)ccc12 (some centres undefined)	41.9%
Clc1ccc(COc2ccc(Nc3ncnc4onc(-c5ccccc5)c34)cc2)cc1	95.6%
CC1(O)COCCCCOc2c(CN)cccc2NC(=O)c2nc(cnc2N)-c2ccc(cc2)S(=O)(=O)C(C)(C)C1 (centres undefined)	-58% (active)
O=c1c2cc(F)ccc2sc2c(NCCN3CCCC3)nc3ccccc3c12	66.2%
COc1ccc(-c2nocc2-c2cccs2)cc1	91.6%
Cn1c2c(c(=O)[nH]c1=O)NC1=C(C(=O)c3ccccc31)C1(C=C(O)c3ccccc31)N2 (centres undefined)	95.7%
Cc1c(-c2noc(-c3ccc([N+](=O)[O-])cc3)n2)no[n+]1[O-]	65.2%
O=C(Nc1ccc(N2CCNCC2)cc1)c1[nH]ncc1Nc1ncnc2sc3c(c12)CCC3	-86.8% (active)
COC(=O)/C(CCC=C(C)C)=C1\[C@@H](OC(C)=O)C[C@@]2(C)[C@H]1CC(=O)N[C@H]1[C@@]3(C)CCNC(=O)[C@@H](C)[C@@H]3CC[C@@]12C	98%
O=C(Nc1ncc(Cc2cccc(C(F)(F)F)c2)s1)C1COc2ccccc2O1 (centres undefined)	75.5%
CCN1C(=O)N(CC)C2Nn3c(s/c(=C\c4ccccc4F)c3=O)=NC21 (centres undefined)	38.4%

Compound	growth
O=C1/C(=C/c2cccc(O)c2)COc2ccc(O)cc21	93.9%
O=C(NCc1ccco1)C1CN(c2ccc(Cl)cc2)N(c2ccc(Cl)cc2)C1=O (centres undefined)	65.5%
CC(=O)c1ccc(NC(=O)Nc2ccc(S(=O)(=O)Nc3ccc(Cl)nn3)cc2)cc1	99%
O=C(/C=C/c1ccc(Cl)cc1)c1ccc(Nc2nc(NCCO)nc(N3CCOCC3)n2)cc1	94%
CN(O)c1nc(N(C)O)nc(N2CCOCC2)n1	5.22% (active)
C1CCN(c2nc(N3CCCCC3)nc(N3CCOCC3)n2)CC1	85.4%
Cn1nc(C(F)(F)F)c(-c2ccc(Cl)c(C(F)(F)F)c2)c1-c1ccc(OCc2ccc(Cl)cc2)cc1O	12.8%
CC/C=C\C[C@H](O)C/C=C1/C(=O)C=C[C@@H]1C/C=C\CCCC(=O)OCCS(=O)(=O)c1ccccc1	104%
O=C(/C=C/c1ccc(F)cc1)c1ccc(Nc2nc(NCCO)nc(Nc3ccc(Cl)cc3)n2)cc1	67.7%
COc1cc(C2C3=C(COC3=O)N(CCO)c3cc4c(cc32)OCCO4)cc(OC)c1O (centres undefined)	41%
COc1cc2nc(NC3CCCC3)nc(NC3CCN(C(C)C)CC3)c2cc1OC	81.6%
CCCCC1CCc2cccc3c(SCC(=O)N(C)c4ccc(Cl)cc4)cc[n+]1c23 (centres undefined)	125%
CC(=O)c1ccc(Nc2nc(NCCO)nc(Nc3ccc(Cl)cc3)n2)cc1	80.2%
NC1C(N)C(N)C1N (centres undefined)	121%
Cc1ccc2cccc(Oc3ccc(Nc4ncnc5onc(-c6ccccc6)c45)cc3)c2n1	85.5%
COc1cc(C=C2C(=O)N(C)C(=O)N(C)C2=O)cc(CN2CCCCC2)c1O	104%
COc1cc2nc(-c3cnc(N(C)C)nc3)nc(NC3CCN(Cc4ccccc4)CC3)c2cc1OC	-71.2% (active)
COc1ccc(CCN2C(=O)CCSC2=S)cc1OC	97.4%
NCCCNc1nc2ccccc2c2c(=O)c3cc(F)ccc3sc12	35.6%
